# Assay results as given in PubChem BioAssay AID585 (National Center for Advancing Translational Sciences (NCATS), 2007).
# Hit rate of the full screen: of about 71,000 compounds, about 1,300 (1.8%) were called active. A call without a number means that no potency is given here. For the sample, actives were picked, then their nearest neighbours and some compounds at random. Unmarked numbers belong to inactive results. Calls come from the whole dose curve.
# Target: Beta-lactamase (Escherichia coli (strain K12)) (UniProt P00811)
# Experiment: Promiscuous and Specific Inhibitors of AmpC Beta-Lactamase (assay without detergent)
# Settings: AmpC nitrocefin hydrolysis, absorbance 480 nm, no detergent; series mostly up to 28.7 µM
# How it was run: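 Enzyme, pH 7.0 phosphate. Compound titrations were pre-incubated with AmpC for 15 min at room temperature before nitrocefin (stock 800 uM) addition; product formation was recorded at 480 nm every 20 s for 4 min.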
# Potency is the fitted concentration of half-maximal effect.
# Sequence of Beta-lactamase (Escherichia coli (strain K12)) (P00811 whole entry, looked up): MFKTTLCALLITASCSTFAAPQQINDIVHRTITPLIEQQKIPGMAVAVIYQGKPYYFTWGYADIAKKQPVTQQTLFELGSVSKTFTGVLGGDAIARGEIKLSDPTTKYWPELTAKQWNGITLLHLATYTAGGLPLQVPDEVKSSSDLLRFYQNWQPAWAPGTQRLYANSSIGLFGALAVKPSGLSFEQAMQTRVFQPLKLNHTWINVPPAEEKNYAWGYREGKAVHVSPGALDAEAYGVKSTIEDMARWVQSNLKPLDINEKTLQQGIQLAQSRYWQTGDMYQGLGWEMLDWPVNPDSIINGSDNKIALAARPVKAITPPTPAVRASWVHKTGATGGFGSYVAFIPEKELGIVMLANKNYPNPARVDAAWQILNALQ
Structure (SMILES),Potency,"activity change, negative = inhibition"
COc1ccc(-c2nc(CS(=O)CC(=O)N3CCC4(CC3)OCCO4)c(C)o2)cc1 (stereo not drawn),inactive,–
O=C(NCc1ccco1)c1nc(-c2ccccc2)n(-c2ccccc2)n1,inactive,–
COc1ccc(C2CC(c3ccccc3)Nc3ncnn32)cc1 (stereo not drawn),3.98 µM [single pt active] (active),–
O=C(O)CCCC(=O)Nc1ccccc1-n1ccnc1,inactive,–
O=C1N=C(N2CCOCC2)CS1,inactive,–
CNC(=O)CN1C(=O)c2ccccc2S1(=O)=O,3.98 µM [single pt active] (active),–
CC1(C)SC2c3ccccc3C(=O)N2[C@@H]1C(=O)NCc1ccco1 (stereo partly drawn),inactive,–
Cc1cc(NS(=O)(=O)c2ccccc2)no1,3.98 µM [single pt active] (active),–
Cc1ccccc1CSc1nnc(Cn2c(=O)sc3ccccc32)n1C,inactive,–
CCOC(=O)N1CCC(Nc2c(NCCCN3CCN(c4ccc(OC)cc4)CC3)c(=O)c2=O)CC1,inactive,–
Cn1c(C(=O)NCCc2ccsc2)cc2c(=O)n(C)c3ccccc3c21,inactive,–
O=C(NCc1ccc2c(c1)OCO2)c1cc2c(s1)CS(=O)(=O)C2,12.6 µM [single pt active] (active),–
CC(C)(O)[C@H]1[C@H]2OC(=O)[C@@H]1[C@]1(O)C[C@H]3O[C@]34C(=O)O[C@H]2[C@]14C,inactive,–
Cc1cc(N2C(=O)C(=O)/C(=C(/O)c3ccc(Cl)cc3)C2c2cccc(Br)c2)no1 (stereo not drawn),inactive,–
CNC(=O)Nc1cc(C(C)(C)C)no1,inactive,–
O=S(=O)(Nc1ccccn1)c1ccc(Oc2ccccc2)cc1,inactive,–
CCN1CCCC1CNC(=O)Cn1cnc2ccc(S(=O)(=O)N3CCC(C)CC3)cc2c1=O (stereo not drawn),inactive,–
CCOc1ccc(Cn2nnc(C(=O)Nc3ccc(OC)cc3OC)c2N)cc1,inactive,–
O=C(Oc1ccc(-c2nc(-c3ccccn3)no2)cc1)c1ccccc1,inactive,–
COc1ccc(-c2nc(CS(=O)CC(=O)N3CCc4ccccc4C3)c(C)o2)cc1 (stereo not drawn),inactive,–
Cc1nc2nc(SCC(=O)NCc3ccco3)nn2c(C)c1Cc1ccccc1,inactive,–
Cc1ccc(C)c(N2CCN(C(=O)CCCCn3c(=O)[nH]c4ccccc4c3=O)CC2)c1,inactive,–
CCOc1ccccc1NC(=O)C1CCC(CNc2c(N3CCOCC3)c(=O)c2=O)CC1 (stereo not drawn),3.98 µM [single pt active] (active),–
O=C(C1CCN(S(=O)(=O)c2cnc[nH]2)CC1)N1CCN(Cc2ccc3c(c2)OCO3)CC1,inactive,–
Cc1cccc(CSc2nnc(Cn3c(=O)sc4ccccc43)n2C)c1,inactive,–
COc1ccc2oc(=O)c(C(=O)N3CCN(c4ccccc4F)CC3)cc2c1,inactive,–

Structure (SMILES),Potency,"activity change, negative = inhibition"
Cc1oc2nc(SCC(=O)NCc3cccnc3)nc(N)c2c1C,inactive,–
CCCC1C(c2ccccc2)C(C#N)(C#N)C2(C#N)CC1(N)NC2=O (stereo not drawn),inactive,–
CC(=O)Oc1ccc2c(C)c(CC(C)O)c(=O)oc2c1 (stereo not drawn),inactive,–
Cc1nc2ccc(S(=O)(=O)NCC(=O)NCCN3CCCCC3C)cc2s1 (stereo not drawn),inactive,–
O=C(NCc1ccco1)C1CCCN(S(=O)(=O)c2cnc[nH]2)C1 (stereo not drawn),3.98 µM [single pt active] (active),–
NC(=O)c1ccc(OC[C@H](O)CN2CC=C(c3ccc(F)cc3)CC2)cc1,inactive,–
O=C(COC(=O)c1ccc(Oc2ccccc2)cc1)Nc1nnc(-c2ccccc2)o1,15.8 µM (active),–
CCOc1ccccc1C(=O)NCCCn1ccnc1,inactive,–
COc1ccc(C2CC(c3ccc(C)cc3)Nc3ncnn32)cc1 (stereo not drawn),inactive,–
CCc1nnc(NC(=O)CSc2nnc(Cc3ccccc3)n2-c2ccc(OC)cc2)s1,inactive,–
Cc1ccnc(SCCn2c(N(C)Cc3ccccc3)nc3c2c(=O)n(C)c(=O)n3C)n1,inactive,–
N#CC(=C1SC=CS1)c1nc(-c2ccccc2)cs1,15.8 µM [single pt active] (active),–
Cc1noc(C)c1C(=O)NC(C)c1ccc2c(c1)OCO2 (stereo not drawn),inactive,–
COc1ccccc1NC(=O)C1=C(C)Nc2ncnn2C1c1ccc(C)o1 (stereo not drawn),inactive,–
CCOc1ccccc1C1CC(c2ccc(Cl)cc2)Nc2nc(N)nn21 (stereo not drawn),inactive,–
COC(=O)c1ccc(C(NC(=O)OCc2ccccc2)/C(C)=C/[C@@H](C)C(=O)NCc2cc(C)on2)cc1 (stereo partly drawn),inactive,–
CC1=C(C(=O)OCc2ccccc2)C(c2ccco2)n2ncnc2N1 (stereo not drawn),3.98 µM [single pt active] (active),–
O=C(O)c1c(Br)c(Br)c(Br)c(Br)c1C1c2ccc(O)cc2Oc2cc(O)ccc21,0.158 µM (active),–
CCOC(=O)N1CCC(NC(=O)CCc2cn(C)c3ccccc23)CC1,inactive,–
Cc1nc(-c2ccc(NC(=O)c3cccs3)cc2)cs1,inactive,–
CC1(C)CC(=O)C=C(NC2CC(C)(C)NC(C)(C)C2)C1,inactive,–
CCOC(=O)CSC1=C(C#N)C(c2ccco2)C(C(=O)OCc2ccccc2)=C(C)N1 (stereo not drawn),inactive,–
CCOC(=O)CSc1nc2c(sc(=S)n2CCc2ccccc2)c(=O)n1Cc1ccco1,inactive,–
O=C(NC1CCCCC1)n1c(=O)oc2cc(S(=O)(=O)N3CCCCC3)ccc21,inactive,–
CCOC(=O)c1cnc2sccn2c1=O,inactive,–
Cc1nc2ccc(S(=O)(=O)NCC(=O)O)cc2s1,inactive,–

Structure (SMILES),Potency,"activity change, negative = inhibition"
O=c1nc2s/c(=C\c3ccco3)c(=O)n2nc1Cc1ccccc1,inactive,–
CC1CCCC(C)N1CCCNC(=O)c1cc2c(=O)n(C)c3ccccc3c2n1C (stereo not drawn),3.16 µM [single pt active] (active),–
O=CN1CCN(C2CC(=O)N(c3ccc4c(c3)OCO4)C2=O)CC1 (stereo not drawn),inactive,–
Cc1nc2ccc(S(=O)(=O)NC(C(=O)N3CCCCCC3)C(C)C)cc2s1 (stereo not drawn),3.98 µM [single pt active] (active),–
N#C/C(=C1\CCCN1)c1nc(-c2ccccc2)cs1,inactive,–
Oc1ccc2ccccc2c1C=NCc1c(O)ccc2ccccc12,–,-20.6% [at 5.75 µM]
COc1ccc2[nH]cc(CCNc3nc(-c4cccc(NS(C)(=O)=O)c4)nc4ccccc34)c2c1,inactive,–
Cc1ccc(-c2nc(CS(=O)CC(=O)NC3CCCC3)c(C)o2)cc1 (stereo not drawn),3.98 µM [single pt active] (active),–
Cc1cc2cc(CN(Cc3cccs3)Cc3nnnn3CC3CCCO3)c(=O)[nH]c2cc1C (stereo not drawn),inactive,–
Cc1ccc(OCc2nc(C#N)c(N3CCCC3)o2)cc1,inactive,–
O=C(c1ccco1)N1CCN(C(=O)C2CC(c3ccc(Cl)c(Cl)c3)=NO2)CC1 (stereo not drawn),inactive,–
CCOC(=O)Cc1csc(NC(=O)CSc2nc(C)cc(=O)[nH]2)n1,inactive,–
CC1(C)S[C@@H]2[C@@H](NC(=O)[C@@H](N)c3ccccc3)C(=O)N2[C@H]1C(=O)O,0.0501 µM (active),–
CC[N+](C)(CC)CCC[n+]1c(-c2ccccc2)c2cc(N)ccc2c2ccc(N)cc21,inactive,–
CCOc1ccccc1N=C1NC(=O)CS1,inactive,–
CN(c1ccccc1)c1ccc(/C=c2\s/c(=C(/C#N)C(=O)C(C)(C)C)n(Cc3ccco3)c2=O)cc1,10 µM (active),–
CCOc1ccccc1NC(=O)C1CCN(S(=O)(=O)c2c(C)nn(C)c2C)CC1,inactive,–
Cn1c(=O)[nH]c(=O)c2c1nc(CN(Cc1ccccc1)Cc1ccccc1)n2CCN1CCOCC1,inactive,–
Cc1cccc2c1N(CC(=O)OC(C)C)C(=O)C2=O,inactive,–
C=CCn1c(C)cc(C(=O)CN2C(=O)c3ccccc3C2=O)c1C,inactive,–
CCCc1cc(=O)[nH]c(SCc2ccc(C#N)cc2)n1,inactive,–
CCn1cc(C(=O)NC2CCCCCC2)c(=O)c2cc(S(=O)(=O)N3CCCCC3)ccc21,3.98 µM [single pt active] (active),–
COc1ccc(-c2nc(CS(=O)CC(=O)NCc3cccnc3)c(C)o2)cc1OC (stereo not drawn),3.98 µM [single pt active] (active),–
N#CCCN1CCN(S(=O)(=O)c2ccc(S(=O)(=O)NC3CCCCC3)cc2)CC1,inactive,–
Cc1ccc(NC(=O)C2CC(c3ccc(F)cc3)=NO2)cc1 (stereo not drawn),inactive,–
C=CCOC(=O)COCCC(C)C,inactive,–
